MARV entry inh – qHTS for inhibitors of binding or entry into cells for Marburg Virus; Marburg virus pseudotyped entry inhibition, cell reporter; actives 1.8% (n = 300,000); Potency, µM (top dose mostly 37.8 µM), for inactives: top-dose activity change, negative = inhibition, most hits filed as inhibitors; calls by dose curve; tested in HEK293 cells; also: potency is read from the fitted curve at half-maximal effect
LASV entry inh – qHTS for Inhibitors of binding or entry into cells for Lassa Virus | Lassa virus pseudotype entry inhibition, cell reporter | Potency, µM (highest dose often 37.9 µM), for the others: at the top dose activity change, negative = inhibition, hits mostly inhibitors | actives 1.2% (n = 300,000) | AID 540256, 2011; calls by dose curve; tested in HEK293 cells; also: potency is read from the fitted curve at half-maximal effect; nearly all actives have a fitted effect of over 50% in size
FMDV inh – High Throughput Screening for Foot and Mouth Disease Virus Antivirals; FMDV antiviral cell-based qHTS; Potency, µM (series often up to 57.9 µM), without a hit: at the highest dose activity change, negative = inhibition, actives largely listed as inhibitors; actives 1.2% (n = 410,000); calls by dose curve; tested in HEK293T cells; also: read-out not given here; potency is read from the fitted curve at half-maximal effect; nearly all actives have a fitted effect of over 45% in size
HCV inh – qHTS Assay for Inhibitors of Hepatitis C Virus (HCV). actives 3.4% (n = 340,000). Huh7.5.1 HCVcc-Cre infection, luciferase reporter, 44 h. Potency, µM (top dose mostly 41.8 µM), for inactives: at the highest dose activity change, negative = inhibition, hits mostly inhibitors; active = well fitted inhibition curve with a large enough effect; inconclusive = small, poorly fitted or top-dose-only effect, or another doubt; inactive = no such curve, though single readings can be large or run the other way; also: potency is read from the fitted curve at half-maximal effect
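Infectious HCV cell culture screen: compound-treated cells (1,000/well, pre-plated 4 h) are infected with HCVcc-Cre at roughly 0.5 moi and grown 44 h. Infection is quantified by luciferase signal after 15 min substrate incubation at room temperature.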
HCMV inh – qHTS Assay for inhibitors of the human cytomegalovirus (HCMV). HFF cells, HCMV-luciferase reporter, 72 h; stronger effect = lower value. activity change, negative = inhibition, % at 57.5 µM. actives 4.5% (n = 410,000); in the data active = activity change below about -60%; inconclusive = no clear call, values can overlap the other calls; inactive = above about -39%
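Screen run at 2 compound doses on HFFs infected with reporter HCMV, MOI 1 PFU/cell. Luciferase activity from cell lysates at 72 h post infection gave inhibition relative to buffer-only and Salinomycin wells.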
Numbers without * were called inactive; ? = inconclusive; / = not tested or not shown; [ ] = another dose, or the depositor's remark. Hits are enriched below; roughly 7.9% of the tested compounds scored in any of these assays. % is scaled to controls: 0 for no effect and ±100 for the full control effect.

SMILES | MARV entry inh | LASV entry inh | FMDV inh | HCV inh | HCMV inh
O=C(NNC(=O)c1ccccc1O)c1ccc(S(=O)(=O)Nc2ccccc2F)cc1 | 1.5%[46.1 µM] | 4.3% | 16.1% | 15.8µM* | -3.6
Oc1ccc(-c2csc(Nc3ccc4c(c3)OCO4)n2)c(O)c1 | / | / | 21.8% | ? | 33.2
CCC(Sc1nc(C)cc(C)n1)C(=O)NC1=NN=C(c2ccc(C)cc2)CS1 (stereo not given) | ? | ? | -13.8% | ? | -105.5*
CC(O)(COc1ccccc1)c1ccc2c(c1)CN(Cc1cccn1-c1ccccn1)CCO2 (stereo not given) | / | / | -12.8% | / | /
CC(C)CN(CC(C)C)C(=O)c1cccc(S(=O)(=O)N2CCc3ccccc32)c1 | ? | / | -6.5% | ? | -16.7
CN(CCOc1ccc(Cl)cc1)C(=O)c1cc([N+](=O)[O-])ccc1N1CCOCC1 | ? | -20.6%[46.1 µM] | ? | ? | ?
CC(/C=N/NC(=O)c1nnn(-c2nonc2N)c1CN(C)C)=C\c1ccco1 | -3.5%[46.1 µM] | 10.8%[46.1 µM] | 3.9% | -4.4% | ?
NC(=O)[C@H]1CC2(CC(c3cccc(NC(=O)COc4ccc(Cl)cc4)c3)=NO2)CN1C(=O)Cc1ccc([N+](=O)[O-])cc1 (stereo not given in full) | / | / | ? | 1.58µM* | -78.3*
O=C(Nc1ccc(S(=O)(=O)N2CCc3ccccc32)cc1)c1ccco1 | -21.3% | 7.3µM* | ? | 8.91µM* | -80.7*
Cc1ccc(CN(Cc2cc3cc4c(cc3[nH]c2=O)OCCO4)Cc2nnnn2Cc2ccco2)cc1 | ? | ? | -14.0% | ? | -34.1
C[C@H]1[C@@H](NC(=O)Nc2cc(Cl)cc(Cl)c2)CC[C@@]23CCCN2C(=O)CCC[C@@H]13 | / | / | / | / | 3.9
S=C(NC1CCCCC1)N1CCOCCOCCN(C(=S)NC2CCCCC2)CCOCCOCC1 | ? | ? | -13.3% | -17.4% | -78.0*
O=C1CC(c2ccccc2)CC2=C1C=Nc1ccccc1N2 (stereo not given) | ? | ? | ? | -27.4% | -76.8*
CN(C)S(=O)(=O)c1cccc(NC(=O)c2cccc(S(=O)(=O)N3CCc4ccccc43)c2)c1 | / | / | ? | 11.2µM* | -94.9*
COc1ccc(CNC(=O)c2sc(=O)n(Cc3ccc(-c4ccccc4)cc3)c2C)cc1OC | / | / | 15.8µM* | / | ?
Cc1cc(NC(=O)c2cc(-c3ccc(OC(C)C)cc3)nc3ccccc23)no1 | 12.2%[46.1 µM] | 14.2% | 22.8% | ? | 5.0
COc1ccc(N2C(=O)[C@@H]3C[C@H]2CN3Cc2ccc3nccnc3c2)cc1Cl | / | / | -13.7% | / | /
COc1ccc(CNC(=O)COC(=O)Cc2ccc(Br)cc2)cc1 | ? | -13.4%[46.1 µM] | -17.1% | 11.8% | -20.0
CCOC(=O)CSC1=NC(=O)/C(=C\c2ccc(Cl)cc2)S1 | 1.4% | -11.5% | 17.8µM* | ? | -94.1*
CC(=O)N1CCCc2ccc(NC(=O)c3ccc(C(F)(F)F)cc3)cc21 | / | 26.2%[46.1 µM] | ? | / | -71.3*
CCc1cc2cc(C)ccc2nc1SCC(=O)N1CC(=O)Nc2ccccc21 | ? | / | -20.0% | 7.08µM* | ?
Cc1c(C(=O)NCc2cccc([N+](=O)[O-])c2)sc(=O)n1Cc1cccc(F)c1 | / | / | -8.1% | / | -61.2*
COc1ccc(-c2n[nH]c3c2CN(C(=O)c2ccccc2)CC3)cc1 | / | / | 5.5% | -6.1% | 0.0
COC(=O)c1nc(-c2ccc3c(n2)C(=O)C(N)=C(OC)C3=O)c(N)c(-c2ccc(OC)c(OC)c2O)c1C | ? | ? | ? | 2.24µM* | ?
O=C(Nc1ccccc1)c1cc2n(n1)C(C(F)(F)F)CC(C1CC1)N2 (stereo not given) | 0.0% | 22.3% | 50.7% | -8.1% | -6.0
SMILES | MARV entry inh | LASV entry inh | FMDV inh | HCV inh | HCMV inh
COc1ccc(OCc2cc(C(=O)NCCN3CCCC(O)C3)no2)c(Cl)c1 (stereo not given) | -29.1%[46.1 µM] | 22.9%[46.1 µM] | -2.3% | ? | 46.7
CCOc1cc2[nH]c(=O)n(Cc3ccc(C(=O)NCCCN4CCC(C)CC4)cc3)c(=O)c2cc1OCC | ? | -0.1% | -8.6% | ? | -64.4*
CCOC1=C2[C@@H](CN(S(=O)(=O)c3ccc(C)cc3)[C@H]2c2ccccc2Cl)[C@H]2C(=O)N(Cc3ccccc3)C(=O)[C@H]2C1 | / | / | 29.2% | / | 10.7
COC(=O)C(c1ccccc1)(c1cn(C)c2ccccc12)C(Nc1ccccc1)c1ccc(C)cc1 (stereo not given) | / | / | / | / | -10.5
COc1ccc(OCc2cccc(C(=O)O)c2)cc1 | ? | ? | 1µM* | 4.0% | -18.3
COc1ccc(-c2csc(NC(=O)CSc3nnc(Nc4ccccc4C)s3)n2)cc1 | ? | ? | 17.3% | -24.2% | -70.2*
O=C(c1ccccc1C(=O)N1CCN(c2ccc(F)cc2)CC1)N1CCN(c2ccc(F)cc2)CC1 | ? | ? | 22.4µM* | -3.9% | -24.4
CC1(C(=O)NC2CCCCC2)Cc2ccccc2C(=O)N1Cc1ccc(F)cc1 (stereo not given) | ? | / | -2.6% | / | 4.5
CCOc1ccc(Nc2nc(NCC3CCCO3)c3ccccc3n2)cc1 (stereo not given) | ? | ? | 25.1µM* | ? | -30.8
Cc1ccc(C(=O)Nc2ccc3c(c2)N(C)C(=O)c2ccccc2S3)cc1F | / | ? | ? | / | -91.5*
Cc1cccc(CNc2ccc(C(CC(N)=O)NC(=O)c3ccccc3)cc2[N+](=O)[O-])c1 (stereo not given) | / | / | 0.0% | ? | 5.2
Cc1cccc(NC(=O)N2CCC(N3CCN(Cc4ccccc4)C(=O)C3=O)CC2)c1C | / | 12.8%[46.1 µM] | 17.0% | / | 14.3
COc1ccccc1C(=O)Nc1nnc(SCc2cc(=O)c3ccccc3[nH]2)s1 | / | -29.2%[46.1 µM] | 22.4µM* | / | -39.3
COC(=O)NC(c1cccc(C)c1)C(C(C)=O)C(=O)OC (stereo not given) | -1.1%[14.2 µM] | / | / | / | /
COc1cc(OC)cc(C(=O)NC(=S)NNC(=O)[C@H]2C[C@@H]2c2ccccc2)c1 | -16.3%[46.1 µM] | 3.16µM* | -14.5% | -15.6% | 21.6
O=C(NCCc1ccccc1)O[C@H]1CC[C@@]23CCCN2C(=O)CCC[C@H]3[C@H]1Cc1ccccc1 | / | / | / | / | -3.4
Cc1oc(-c2ccc(Cl)cc2)nc1CN1CCC(C(=O)NCCCN2CCCC(C)C2)CC1 (stereo not given) | / | / | -22.0% | 1.78µM* | -101.3*
Cc1ccc(NC(=O)C(=O)NCCCN2CCOCC2)cc1C | -0.9%[46.1 µM] | ? | -19.9% | / | 31.4
N#Cc1cccc(C(c2nnnn2C2CCCC2)N2CCC(Cc3ccccc3)CC2)c1 (stereo not given) | ? | -27.0% | -2.8% | ? | -35.5
COc1cccc(CN2CC(C(=O)NCc3ccc(C)o3)CCC2=O)c1 (stereo not given) | / | / | 20.0% | 14.9% | -26.0
Cc1ccc2[nH]c(=O)c(C3C(C#N)=C(N)Oc4c3ccc3cccnc43)cc2c1 (stereo not given) | ? | ? | ? | 10µM* | -92.0*
O=C(CSc1ccc2ccccc2c1)N1CCN(c2ccc(O)cc2)CC1 | / | / | 7.0% | -21.7% | -77.5*
Cc1[nH]c2ccccc2c1C(=O)CSc1ccccn1 | ? | 23.5%[46.1 µM] | 1.6% | ? | -10.4
CCn1nc(-c2cccs2)nc2c(=O)n(C)c(=O)nc1-2 | 0.891µM* | ? | 1.58µM* | 0.562µM* | /
N#C/C(=C\C=C\c1ccccc1[N+](=O)[O-])C(=O)NCc1ccccc1 | ? | 10µM* | -39.0% | 31.6µM* | -98.4*
CCCCNC(=O)c1cc(-c2ccc(OC)cc2)on1 | ? | -9.2% | 60.9% | -1.1% | 105.2
COc1ccccc1-c1ccc(C(=O)N(C)CC2COCCO2)c(N2CCN(c3ccccc3F)CC2)n1 (stereo not given) | / | / | -12.1% | / | /
Cc1ccc(C(=O)N2CCN(Cc3ccc4c(c3)OCO4)CC2)c(Cl)c1 | ? | -23.5%[46.1 µM] | ? | 11.2µM* | -31.2

Screening results deposited in PubChem BioAssay by National Center for Advancing Translational Sciences (NCATS).
